# Compounds with a hit are over-represented: about 21% of the library has one in this group of screens.
# Cycloheximide cs: affects cycloheximide protein synthesis inhibition readout, counter-screen. cell reporter, cycloheximide protein synthesis inhibition counterscreen. max response, %. 300,000 compounds, 12% hits. AID 2314; in the data active = max response mostly above about 13%, no sharp cut-off; inactive = mostly below about 14%; note: read at 38.3 µM for the half of the compounds with a filed dose; 0% is about no effect
# Pf growth 48h: inhibits P. falciparum growth in the first generation, 48 h; P. falciparum luciferase growth in erythrocytes, 48 h; AID 504832; Potency, µM (highest dose often 28.7 µM), for the others: top-dose activity change, negative = inhibition, most hits filed as inhibitors; 310,000 compounds, 5.9% hits; note: potency is the fitted concentration of half-maximal effect; % is set by controls: 0 for no effect and ±100 for the full control effect
#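 Compounds are pin-transferred into medium, infected erythrocytes (2% hematocrit, 0.1% parasitemia final) are added, and plates sit one parasite generation at 37 C in 5% CO2. Detection reagent is then added and luminescence measured.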
# Pf growth 96h: P. falciparum growth inhibition at 96 hour, primary screen for plastid delayed-death inhibitors. P. falciparum luciferase reporter growth, 96 h. Potency, µM (series often up to 28.7 µM), inactives show top-dose activity change, negative = inhibition, most hits filed as inhibitors. 320,000 compounds, 6.9% hits; note: potency is the fitted concentration of half-maximal effect; % is set by controls: 0 for no effect and ±100 for the full control effect
#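 P. falciparum expressing integrated firefly luciferase, in erythrocytes at 2% hematocrit, 0.05% parasitemia, incubated with compounds 96 h at 37 C, 5% CO2. Growth inhibition read as loss of luminescence; two-generation exposure targets delayed-death apicoplast inhibitors.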
# Shiga inhibitor: blocks Shiga toxin action in Vero cells; Vero cells, Shiga toxin protein synthesis inhibition reporter; inhibition, % at 38.7 µM; 290,000 compounds, 9.2% hits; AID 2315; in the data active = inhibition mostly above about 28%, no sharp cut-off; inactive = mostly below about 43%; note: 0% is about no effect
# AMA1-RON2 inh: AMA1-RON2 (P. falciparum) interaction inhibition. AlphaScreen AMA1-biotinylated RON2 peptide binding. Potency, µM (titrated, usually from 58.2 µM), for the others: at the top dose activity change, negative = inhibition, usual class: inhibitors. 360,000 compounds, 0.2% hits. AID 720542;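 note: potency is the fitted concentration of half-maximal effect; 0% = vehicle wells and -100% = peptide control; nearly all actives have a fitted effect of over 45% in size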
#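 AMA1 (3D7) with his tag at 25 nM final met compounds first, then biotinylated RON2 peptide at 25 nM; detection used donor plus acceptor beads, 10 µg/mL apiece, read by AlphaScreen after 30 min at room temperature.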
# HCV inhibitor: inhibitors of hepatitis C virus infection. Huh7.5.1 HCVcc-Cre infection, luciferase reporter, 44 h. Potency, µM (titrated, usually from 41.8 µM), without a hit: at the highest dose activity change, negative = inhibition, usual class: inhibitors. 340,000 compounds, 3.4% hits; note: potency is the fitted concentration of half-maximal effect; % is set by controls: 0 for no effect and ±100 for the full control effect
#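 A cell-based infection assay in which seeded cells (1,000 per well) receive test compound after 4 h, are inoculated with HCVcc-Cre at approximately 0.5 moi, and are incubated 44 h before luminescence detection.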
# The depositor's hits bear a star; i = inactive; ? = inconclusive; / = no result shown; [ ] = another dose, or the depositor's remark. Unless noted, calls come from the whole dose curve; as a rule, active = well fitted curve in the direction sought with a large enough effect; inconclusive = small, poorly fitted or top-dose-only effect, or another doubt; inactive = no such curve, though single readings can be large; an effect the other way counts as inactive or inconclusive.
SMILES,Cycloheximide cs,Pf growth 48h,Pf growth 96h,Shiga inhibitor,AMA1-RON2 inh,HCV inhibitor
O=C(CCCCCN1C(=O)c2ccccc2C1=O)Nc1ccc2c(c1)OCCO2,18.4,-15.6%,/,46.7,-20.3%,1.5%
Cc1ccc(NC(=O)COC(=O)CCC2CCCC2)cc1S(=O)(=O)N1CCOCC1,/,/,/,/,-12.7%,3.1%
CC(=O)n1cc(/C=N/NC(=O)c2ccccc2Cl)c2ccccc21,1.3,/,?,8.4,-4.3%,?
NS(=O)(=O)c1ccc(NC(=O)c2ccc3c(c2)OCO3)cc1,-1.6,8.7%,-11.4%,-5.3,5.0%,5.5%
Cc1c(C(=O)N(C)CCCCN2CCOCC2)oc2c(F)cccc12,15.2*,-7.5%,?,/,0.8%,8.0%
COc1ccc(C=O)cc1OS(=O)(=O)c1ccc(NC(C)=O)cc1,5.3,?,?,-9.2,1.1%,?
COc1ccc(NS(=O)(=O)c2cccc(C(=O)NCC(c3ccccc3OC)N3CCCC3)c2)cc1 (configuration not stated),/,10.4µM*,?,/,49.6%,-18.9%
CC(C)Nc1nc(NCCN2CCCC2)c2sc(-c3ccccc3)cc2n1,/,/,/,/,-21.9%,/
COc1ccc(C(=O)CCc2ccccc2)c(O)c1,/,/,/,/,18.0%,?
COc1ccc(/C=C2/CCc3ccccc3C2=O)cc1CN1CCOCC1,51.3*,31.1%,-18.2%,92.3*,-27.5%,?
COc1ccc(/C=C/C2=CCN(C)CC2)cc1,46.3*,27.2%,204.6%,63.3*,5.7%,-6.4%
CCOC(=O)c1c(C)n(CC)c2c1cc(O)c1ccccc12,-2.1,-33.9%,6.3%,-1.0,-6.1%,-0.9%
CC(C)c1ccc(Nc2nc(CC(=O)O)cs2)cc1,48.6*,272.7%,52.3%,108.2*,12.3%,23.3%
C(#Cc1ccccc1)C[N+]1(CC#Cc2cccc3ccccc23)CCCC1,-1.8,2.62µM*,?,6.8,-1.0%,?
COc1cccc(-c2nc(N3CCN(C)CC3)c3ccccc3n2)c1O,13.6*,0.0%,0.0%,34.2,-6.1%,?
C[C@@H]1CN([C@H](C)CO)C(=O)CCCn2nncc2CO[C@@H]1CN(C)S(=O)(=O)c1ccc2c(c1)OCCCO2,/,/,/,/,-1.3%,/
Cc1ccc(C(c2cc(Br)ccc2O)N2CCSCC2)cc1 (configuration not stated),/,9.28µM*,14.7µM*,/,-11.5%,10.3%
N#CC1=C(N)Oc2c(ccc3ccccc23)C1c1ccsc1 (configuration not stated),20.3*,48.0%,225.1%,57.4*,5.0%,?
CCOc1ccc(NC(=O)c2cccc(-n3cccc3)c2)cc1S(=O)(=O)N1CCOCC1,/,?,-51.9%,/,/,20.0%
CC(=O)C1C(=O)c2c(cccc2[N+](=O)[O-])C1=Nc1ccccc1C (configuration not stated),15.5,/,0.0037µM*,25.7,/,/
O=C(Oc1c(CN2CCOCC2)cc(Cl)c2cccnc12)c1cccs1,1.9,2.62µM*,0.738µM*,11.8,-22.2%,?
CN1CC=C(/C=C/c2ccc(-c3ccccc3)cc2)CC1,42.9*,?,13.1µM*,84.4*,-20.8%,?
CCOC(=O)[C@]12CCC=C1N(Cc1ccccc1)C(=O)[C@H](CC(=O)NCCC(C)C)C2,/,/,/,/,-21.2%,/
COC(=O)C1=C(c2ccc(Cl)c(C(F)(F)F)c2)C[C@@H]2CC[C@H]1N2C(=O)NCc1ccco1,/,?,8.28µM*,/,1.3%,-10.7%
Cc1cc(C)n(CC(=O)NNC(=O)c2ccc(S(C)(=O)=O)cc2)n1,/,/,/,/,25.6%,7.2%
SMILES,Cycloheximide cs,Pf growth 48h,Pf growth 96h,Shiga inhibitor,AMA1-RON2 inh,HCV inhibitor
CN(Cc1ccc(OC(F)F)cc1)C(=O)c1cccc(S(=O)(=O)N2CCN(Cc3ccccc3)CC2)c1,/,/,/,/,23.0%,5.62µM*
CCOc1ccc2oc(C(=O)NCC(c3ccco3)N(C)C)c(C)c2c1 (configuration not stated),/,0.2%,?,/,-10.5%,?
Cc1ccc(-n2c(C)cc(C(=O)CSc3nnnn3C)c2C)cc1,52.9*,?,?,66.1*,-24.4%,?
CC(C)CN(C(=O)c1cccc(S(=O)(=O)N2CCN(C)CC2)c1)C1CCS(=O)(=O)C1 (configuration not stated),/,0.0%,24.6%,/,10.1%,22.5%
Cc1nc2ccccn2c1C(=O)Nc1ccc2c(c1)OCCO2,44.6*,i,260.0%,112.1*,-3.0%,15.5%
N#Cc1ccc(C(=O)N2CCCCC2c2cc(C(=O)Nc3ccccc3Cl)no2)cc1 (configuration not stated),/,/,/,/,-7.3%,/
C/C(=N\NC(=S)Nc1cccc(C)c1)c1ccco1,-0.5,?,16.3%,-10.9,61.6%,?
COc1ccc(NC(=O)c2ccc(Cn3cc(Cl)cn3)cc2)cc1,-4.6,57.6%,0.0%,-3.7,11.2%,0.4%
COc1ccc(NC(=S)Nc2cccc3ccccc23)cc1OC,30.0*,?,?,17.9,78.6%,-21.6%
Cc1ccc(N2C(N)=C(C#N)C(c3ccsc3)C3=C2CC(C)(C)CC3=O)cc1 (configuration not stated),-10.1,?,-20.5%,-21.0,46.4%,12.6µM*
CC1CCc2c(C(=O)OCC(=O)Nc3cccc(S(=O)(=O)N4CCCCCC4)c3)csc2C1 (configuration not stated),-3.1,29.9%,84.8%,3.7,-14.1%,7.08µM*
COc1cccc(CN(C)C(=O)C2CCN(S(=O)(=O)c3ccc(C)cc3)CC2)c1OC,/,13.1µM*,11.7µM*,/,-2.0%,4.0%
COc1cc(C(CCN2CCCC(C)C2)c2c(OC)cc(OC)c3c2OC(=O)CC3c2ccc(N(C)C)cc2)cc(OC)c1OC (configuration not stated),10.0,9.28µM*,10.4µM*,-13.2,20µM*,32.3%
CN(CCc1ccccc1)C(=O)c1ccc(NC(=O)Cc2ccc(NC(=O)C3CCN(C(=O)c4ccccc4)CC3)cc2)cc1,/,/,/,/,?,-17.2%[8.37 µM]
O=[N+]([O-])c1ccc(N/N=C/c2sc(N3CCOCC3)nc2-c2ccccc2)c(S(=O)(=O)Nc2ccccc2Cl)c1,1.5,1.47µM*,?,-1.3,-13.4%,3.55µM*
O=C(Oc1c(CN2CCOCC2)cc(Cl)c2cccnc12)c1ccc(F)cc1,30.1*,4.65µM*,7.3%,38.4,-88.4%,10µM*
CNC(=O)Oc1ccc2c(c1)[C@]1(C)CCN(C)C1N2C (some centres not stated),/,13.1µM*,14.7µM*,/,-5.0%,-9.0%
CCOC(=O)c1c(N)sc(C(=O)N2CCCC2)c1C,-2.5,/,-10.7%,-6.2,26.0%,1.9%
CCOC(=O)c1c(C)oc2c1cc(O)c1ccccc12,34.9*,120.5%,-1.9%,107.6*,-7.0%,31.6µM*
CCc1ccc(N2C(=O)c3cc(N4CCOCC4)c([N+](=O)[O-])cc3C2=O)cc1,-3.1,4.3%,7.38µM*,17.5,/,1.9%
COCCCN1C(=O)C(CC(=O)NC(c2ccccc2)c2ccccc2)CC(C(=O)N(C(C)C)C(C)C)=C1C (configuration not stated),/,/,/,/,8.4%,/

# High-throughput results (PubChem BioAssay)
